Laboratory results reported in PubChem BioAssay AID624330 (Southern Research Specialized Biocontainment Screening …, 2012).
About 2,100 (0.62%) of roughly 340,000 compounds were called active.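 The calls were made as follows: active = first-screen hits whose inhibition reached a set limit at any dose in the follow-up dose series; inconclusive = inhibition above the set first-screen limit but never retested; inactive = the rest.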 A selection follows. Measured potencies and affinities stand elsewhere.

Target: Rac GTPase-activating protein 1 (Homo sapiens) (UniProt Q9H0H5)
Assay: MgcRacGAP GTPase-activating activity inhibitors, confirmation, biochemical, ADP Hunter fluorescence, primary and confirmatory (AID 624330);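 also: fluorescence reports GDP produced by GAP-driven GTP hydrolysis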
Conditions: MgcRacGAP-stimulated Rac1 GTP hydrolysis, at 30 µM, hits give high values, GST-tagged Rac1 F28L mutant substrate

Chain of Rac GTPase-activating protein 1 (Homo sapiens) (Q9H0H5 whole entry, looked up): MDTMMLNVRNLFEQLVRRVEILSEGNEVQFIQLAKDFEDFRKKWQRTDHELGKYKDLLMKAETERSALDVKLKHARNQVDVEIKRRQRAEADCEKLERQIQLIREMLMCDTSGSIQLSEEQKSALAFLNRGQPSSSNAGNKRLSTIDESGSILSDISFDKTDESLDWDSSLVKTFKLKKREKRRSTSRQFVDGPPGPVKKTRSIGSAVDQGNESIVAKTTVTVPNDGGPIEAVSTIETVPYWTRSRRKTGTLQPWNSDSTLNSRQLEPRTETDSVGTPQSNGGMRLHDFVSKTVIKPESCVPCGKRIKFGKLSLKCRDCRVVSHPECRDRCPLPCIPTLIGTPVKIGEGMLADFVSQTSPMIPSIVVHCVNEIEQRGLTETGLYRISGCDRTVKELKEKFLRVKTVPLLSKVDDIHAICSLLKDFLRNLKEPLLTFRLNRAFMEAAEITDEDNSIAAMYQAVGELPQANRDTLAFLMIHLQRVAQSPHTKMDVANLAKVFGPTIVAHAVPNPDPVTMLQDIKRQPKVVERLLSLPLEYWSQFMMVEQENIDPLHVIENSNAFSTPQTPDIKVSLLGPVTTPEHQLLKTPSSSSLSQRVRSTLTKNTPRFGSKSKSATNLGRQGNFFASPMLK

inhibition, inactive:
Cn1c(=O)c2ncn(CC(=O)NCCOCc3ccccc3Cl)c2n(C)c1=O 0.57%
O=C(CS(=O)CC(=O)Nc1cccnc1)Nc1ccc(F)cc1 (stereo unspecified) 5.58%
CCOc1ccccc1/C=C(\C#N)C(=O)Nc1cccc(C(=O)O)c1 -4.51%
CCCCN(C(=O)C1CCN(C(=O)c2ccccc2C)CC1)c1c(N)n(CCCC)c(=O)[nH]c1=O 4%
O=C(O)COCC(=O)Nc1ccc2c(c1)ncn2CCc1ccccc1 2.87%
NC(=O)c1ccc(NC(=O)c2cncn2-c2ccccc2)cc1 1.08%
CC(C)(C)C1CCC(=O)N(CCOc2ccccc2)CC1 (stereo unspecified) 5.11%
CCN(c1ccccc1)S(=O)(=O)c1ccc(N2CCN(c3ccccc3O)CC2)nc1 5.54%
CCN(c1ccccc1)S(=O)(=O)c1ccc(N2CCN(c3ccc(OC)cc3)CC2)nc1 4.13%
CN1/C(=C\C(=O)c2cccc([N+](=O)[O-])c2)Sc2ccccc21 10.8%
CSCCC(NC(=O)c1ccc([N+](=O)[O-])cc1Cl)C(=O)OCC(=O)NC(=O)CN1CCCC1=O (stereo unspecified) -5.24%
CCOc1ccc(CN2CCN(S(=O)(=O)c3ccc(NC(C)=O)cc3)CC2)cc1OC 10.5%
CCOc1ccc(S(=O)(=O)N2CCN(Cc3ccccc3)CC2)cc1 -12%
Cc1ccc(S(=O)(=O)NCCC(=O)N2CCN(c3ccccc3)CC2)cc1C -2.5%
O=C(COC(=O)Cn1cnc2ccccc21)NCCCc1ccccc1 0.48%
O=C(CNCc1cccc(Cl)c1)N1CCc2ccccc2C1 30.6%
O=C(CNCc1ccc(Cl)cc1)N1CCc2ccccc2C1 25.8%
CN(Cc1ccc(N(C)C)cc1)C(=O)c1cc2ccccc2o1 2.93%
C#CCOCCOCCOCCNc1nc(N2CCN(C(=O)Cn3cc(CCO)nn3)CC2)nc(N2CCN(C(=O)[C@H]([C@@H](C)CC)n3cc(CCCN=C(N)N)nn3)CC2)n1 -0.25%
O=C(Cc1ccc([N+](=O)[O-])cc1)Nc1cccc(C(=O)N2CCCCC2)c1 6.71%
N/C(COc1ccc(Cl)cc1Cl)=N\O 7.42%
C[C@@H](NC(=O)C[C@@H]1C[C@@H]2c3cc(NS(=O)(=O)c4ccc(F)cc4)ccc3O[C@@H]2[C@@H](CO)O1)c1ccccc1 14.8%
CCN1/C(=C2/SC(=S)N(C)C2=O)C=Cc2cc(C)ccc21 1.56%
CCN1/C(=C2\C(=O)N(C)C(=S)N2C)C=Cc2cc(C)ccc21 30.1%
CC(C)CNC(=S)NC1CC2CCCC(C1)N2Cc1cccs1 (stereo unspecified) -4.03%
CCOC(=O)Nc1cc(NC(=O)OCC)c(C)nc1C 9.52%
Cc1ccc(Nc2ncnc3c2oc2ccccc23)cc1 11.9%
CCc1nc(Nc2ccncc2)c2oc3ccccc3c2n1 9.44%
CC(=O)c1ccc(Nc2ncnc3c2oc2ccccc23)cc1 5.82%
CCc1nc(SCC(=O)N2CCN(c3ccccc3)CC2)c2oc3ccccc3c2n1 18.4%
c1ccc(Nc2ncnc3c2oc2ccccc23)cc1 13%
CCc1nc(Nc2ccc(F)cc2)c2oc3ccccc3c2n1 10.5%
CCc1nc(Nc2ccccc2)c2oc3ccccc3c2n1 7.79%
c1ccc2c(c1)oc1c(Nc3ccc(CN4CCOCC4)cc3)ncnc12 14.1%
COc1ccc(NC(=O)Nc2nnc(CC(=O)NCc3ccccc3)s2)cc1 -13.3%
COc1cc(C(=O)N2CCN(c3ccc([N+](=O)[O-])cc3)CC2)ccc1OCc1c(C)noc1C 12.9%
COc1cc(NC(=O)Cn2cnc(S(=O)(=O)N3CCCCC3)c2)cc(OC)c1OC 1.97%
O=C(NCc1ccccc1)c1cc(=O)c2ccccc2o1 3.22%
CSC[C@H]1CN(Cc2ccccc2)C(=O)[C@@H]1CC(=O)Nc1ccc(Br)cc1 11%
COCCCn1c(SCC(=O)NC(C)(C)C)nnc1-c1cccs1 9.91%
O=C(N/N=C/c1ccc(C(F)(F)F)cc1)c1ccncc1 5.6%
Cc1ccc(Nc2ncnc3ccccc23)cc1 12.6%
Fc1ccc(Nc2ncnc3ccccc23)cc1 9.64%
COc1ccc(-c2nsc(SCC(=O)NCC3CCCO3)n2)cc1 (stereo unspecified) 5.33%
O=C1C2C3C=CC(CC3)C2C(=O)N1c1ccc([N+](=O)[O-])cc1 (stereo unspecified) 12.6%
COc1ccnc(NCc2cccc(C(F)(F)F)c2)c1C#N -0.963%
COc1cccc(Cn2nc(C(=O)O)c3ccccc3c2=O)c1 0.46%
CCn1c2ccccc2c2cc(NC(=O)c3ccc([N+](=O)[O-])cc3)ccc21 8.32%
Cn1ccc(=O)c2cc([N+](=O)[O-])ccc21 9.86%
Cc1csc(SCC(=O)NC2CCC(C)CC2)n1 (stereo unspecified) -6.91%
O=C(c1ccco1)N1CCN=C1SCc1cccnc1 4.28%
CC(=O)Nc1ccc(NC(=O)C(C)Oc2ccc(Cl)cc2Cl)cc1 (stereo unspecified) 1.91%
CC(Oc1ccc(Cl)cc1Cl)C(=O)Nc1cccc(O)c1 (stereo unspecified) 9.91%
O=C(Nc1ccc(S(=O)(=O)N2CCOCC2)cc1)c1ccc(S(=O)(=O)N2CCOCC2)cc1 0.49%
CCC(=O)Nc1ccc(NC(=O)c2ccc3c(c2)OCO3)cc1 11.5%
O=C(O)[C@H]1CCCC[C@H]1C(=O)Nc1ccc(S(=O)(=O)N2CCOCC2)cc1 4.65%
CC(=O)Nc1ccc(C(=O)Nc2ccc(S(=O)(=O)N3CCOCC3)cc2)cc1 -2.26%
CCN(CC)c1ccc(NC(=O)c2ccc3c(c2)OCO3)c(C)c1 24.3%
NC(=O)c1ccc(NC(=O)COC(=O)c2ccc3c(c2)OCO3)cc1 2.24%
O=C(O)C1CCCCC1C(=O)Nc1ccc(S(=O)(=O)N2CCCC2)cc1 (stereo unspecified) 6.7%
O=C(COC(=O)c1ccc2c(c1)OCO2)Nc1ccccc1 4.56%
